Screening data: PubChem BioAssay, National Center for Advancing Translational Sciences (NCATS)
In the library only some 21% were active in any assay of this set; here they are far more common.
Pf growth 48h = inhibits P. falciparum growth in the first generation, 48 h; P. falciparum luciferase growth in erythrocytes, 48 h; Potency, µM (titrated, usually from 28.7 µM), inactives show at the highest dose activity change, negative = inhibition, hits mostly inhibitors; 310,000 tested, 5.9% active; AID 504832; note: potency is the fitted concentration of half-maximal effect; % is set by controls: 0 for no effect and ±100 for the full control effect
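First compound was added to culture medium, then infected red cells at 0.1% parasitemia and 2% hematocrit (final). After incubation at 37 C under 5% CO2, luciferase detection reagent was dispensed and light output recorded.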
CHX counter = counter-screen hit for Shiga toxin inhibitors, cycloheximide. cell reporter, cycloheximide protein synthesis inhibition counterscreen. max response, %. 300,000 tested, 12% active; in the data active = max response mostly above about 13%, no sharp cut-off; inactive = mostly below about 14%; note: read at 38.3 µM for the half of the compounds with a filed dose; 0% is about no effect
Shiga toxin inh = Shiga toxin inhibition | Vero cells, Shiga toxin protein synthesis inhibition reporter | inhibition, % at 38.7 µM | AID 2315 | 290,000 tested, 9.2% active; in the data active = inhibition mostly above about 28%, no sharp cut-off; inactive = mostly below about 43%; note: 0% is about no effect
Giardia FBPA inh = inhibitors of Giardia lamblia fructose-1,6-bisphosphate aldolase. A8B2U2. purified Giardia FBPA. Potency, µM (titrated, usually from 59.6 µM), without a hit: at the top dose activity, negative = inhibition, usual class: inhibitors. 290,000 tested, 0.71% active. AID 2451; note: potency is the fitted concentration of half-maximal effect; % is set by controls: 0 for no effect and ±100 for the full control effect; nearly all actives have a fitted effect of over 55% in size
Target sequence (A8B2U2 whole entry, looked up): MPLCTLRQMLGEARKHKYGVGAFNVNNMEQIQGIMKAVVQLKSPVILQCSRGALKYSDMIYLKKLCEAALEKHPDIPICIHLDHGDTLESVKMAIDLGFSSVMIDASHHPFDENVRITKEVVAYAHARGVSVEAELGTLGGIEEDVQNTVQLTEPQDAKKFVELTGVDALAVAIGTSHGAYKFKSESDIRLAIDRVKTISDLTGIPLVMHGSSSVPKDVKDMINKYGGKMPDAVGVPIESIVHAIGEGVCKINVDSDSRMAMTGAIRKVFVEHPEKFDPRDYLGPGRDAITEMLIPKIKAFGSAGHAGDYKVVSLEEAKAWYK
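40 nM FBPA preincubated 10 min at RT with compound (up to 57.5 uM final), then substrate plus GAPDH/TPI/NAD/arsenate coupling and diaphorase/resazurin added. Fluorescence read after 20 min at RT, 525/598 nm.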
NS1 function inh = influenza NS1 inhibition. Potency, µM (doses to about 46.1 µM), without a hit: at the top dose activity, positive = more growth. 270,000 tested, 0.4% active. AID 2326; calls by dose curve; note: potency is the fitted concentration of half-maximal effect; actives are rising curves; nearly all actives have a fitted effect of over 50% in size
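S. cerevisiae expressing influenza A NS1, grown in glucose, washed, then diluted 1:100 into pH 6.0 -URA galactose medium with 23 nl compound. Growth recovery read as OD600; NS1-free strain serves as control.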
Pf growth 96h = inhibits malaria parasite growth, 96 h; AID 504834; Potency, µM (series often up to 28.7 µM), for the others: at the top dose activity change, negative = inhibition, most hits filed as inhibitors; 320,000 tested, 6.9% active; P. falciparum luciferase reporter growth, 96 h; note: potency is the fitted concentration of half-maximal effect; % is set by controls: 0 for no effect and ±100 for the full control effect
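Two-generation exposure (96 h) targets delayed-death phenotype. Reporter parasites carrying integrated firefly luciferase, in red cells at 2% hematocrit and 0.05% parasitemia final, kept at 37 C, 5% CO2; luminescence loss indicates inhibition.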
* = called active by the depositor; ? = inconclusive; . = no result given; [ ] = dose if it differs, or a comment. Unless noted, calls come from the whole dose curve; as a rule, active = well fitted curve in the direction sought with a large enough effect; inconclusive = small, poorly fitted or top-dose-only effect, or another doubt; inactive = no such curve, though single readings can be large; an effect the other way counts as inactive or inconclusive.

SMILES	Pf growth 48h	CHX counter	Shiga toxin inh	Giardia FBPA inh	NS1 function inh	Pf growth 96h
O=C(NCc1ccco1)C1CC(c2cc(C(F)(F)F)cc(C(F)(F)F)c2)=NO1 (configuration not stated)	35%	-8	-7	-5%	7%	50%
Cc1nn(-c2ccc(Cl)cc2)c2sc(C(=O)N3CCN(C(=O)c4ccco4)CC3)cc12	7%	-3	-9	-4%	-5%	10µM*
O=C(CSCc1ccccc1)N1CCN(S(=O)(=O)c2cccc(F)c2)CC1	9%	.	.	.	.	12%
CCN(CC)N=Nc1[nH]nc2nc(C)cc(C)c12	56%	25	4	0%	-55%	101%
O=C(CCC(=O)NC1CCCCC1)Nc1cccnc1	-6%	1	-2	11%	5%	0%
CCCCCCCCOC(=O)CCn1[nH]c(=O)c2ccccc2c1=O	?	-4	-9	6%	-147%	10µM*
O=C(/C=C/c1ccco1)Nc1ccc2nc3n(c(=O)c2c1)CCCC3	64%	52*	66*	2%	.	?
Cc1ccc(C(=O)NC2CCCCNC2=O)cc1 (configuration not stated)	38%	29*	94*	1%	-2%	33%
CSCCC(NS(=O)(=O)c1ccc(C)cc1)C(=O)NC1CCCCCC1 (configuration not stated)	9.3µM*	.	.	.	.	?
O=C(Nc1nnc(CSCc2ccc(Cl)cc2)s1)c1cccc([N+](=O)[O-])c1	19%	-2	-9	-27%	4%	?
O=C(O)CCC(=O)NCCn1c(-c2ccccc2)csc1=Nc1ccccc1	-8%	19*	49	-1%	-10%	?
Cc1c2ccccc2nc2c(F)c(NCCO)c(F)c(F)c12	11%	5	24	?	22%	10%
COC(=O)c1cnn(-c2ccccc2)c1C(OC)OC	1%	1	19	-1%	0%	-13%
COc1cc(C(CC(=O)Nc2ccc(C)cn2)N2Cc3ccccc3C2=O)cc(OC)c1OC (configuration not stated)	-20%	-1	-8	-4%	-7%	-17%
O=C1CSc2ccc(S(=O)(=O)N3CCN(c4ccccc4F)CC3)cc2N1	?	8	-6	.	-4%	13µM*
O=C1c2ccccc2S(=O)(=O)N1CCOc1ccccc1	33%	35*	56	0%	6%	59%
CCc1sc(NC(=O)C(C)C)nc1-c1ccccc1	-13%	2	-7	-5%	-17%	0%
Cc1[nH]c(=O)[nH]c(=O)c1S(=O)(=O)N1CCC(C(=O)NC(C)c2ccccc2)CC1 (configuration not stated)	-4%	-4	-10	1%	0%	4.1µM*
Fc1cc(F)cc(NC(=S)N2CCC(c3ccccc3)C2)c1 (configuration not stated)	41%	41*	138*	2%	.	5%
CN1CCN(S(=O)(=O)c2ccc3c(c2)NC(=O)CS3)CC1	45%	-5	-3	.	19%	?
O=c1c(Cc2c(F)cccc2Cl)c(O)ccn1CCCn1ccnc1	-9%	-2	-5	-6%	5%	-13%
Cc1ccc(C(=O)Nc2ccc(N3CCN(C(=O)c4ccco4)CC3)cc2)cc1	?	9	-4	-9%	1%	-19%
O=C1c2ccccc2C(=O)N1CC(O)COc1ccc(Br)cc1 (configuration not stated)	98%	13*	90	5%	-8%	?
CN(CC(O)COc1ccc(OCC(O)CN(C)C2CCCCC2)cc1)C1CCCCC1 (configuration not stated)	?	-4	23	-9%	9%	35%
CCn1c2ccccc2c2cc(/C=N/n3cn[nH]c3=S)ccc21	?	1	-8	.	-126%	8.3µM*
SMILES	Pf growth 48h	CHX counter	Shiga toxin inh	Giardia FBPA inh	NS1 function inh	Pf growth 96h
CCC#CCOCC(=S)Nc1ccccc1	.	.	.	2%	.	.
CCOc1ccc(N2Cc3ncccc3C2=O)cc1	90%	47*	137*	-1%	-6%	143%
COc1ccc(SC[C@H](Cc2ccccc2)N2CC[C@@H](C(C)(C)C)CCC2=O)cc1	12µM*	.	.	.	.	?
COc1ccc2c(C)cc(N3CCOCC3)nc2c1	55%	26*	52*	0%	-4%	94%
CCC(C)Sc1cccc(-c2nc3ccc(C)cn3c2NCc2ccccc2)c1 (configuration not stated)	3.3µM*	.	.	.	.	13µM*
CC(CC(=O)NCC1CCCO1)c1ccccc1 (configuration not stated)	0%	-9	-11	5%	1%	57%
Cc1ccc(S(=O)(=O)NC2=NCN(CC(=O)O)CN2)cc1	11%	-3	-8	-4%	7%	30%
O=C(Nc1ccc(N2CCN(C(=O)c3ccco3)CC2)cc1)c1ccc(Br)cc1	?	-1	-2	-3%	-5%	?
Cc1c(C(=O)OC/C(O)=C(\C#N)c2nc3ccccc3[nH]2)oc2ccc(Br)cc12	-5%	-3	-7	-9%	3%	?
CC1(C)CCc2cc(S(=O)(=O)N3CCN(S(=O)(=O)c4c(F)cccc4F)CC3)ccc2O1	.	-4	-6	.	.	.
CCn1cc(C(=O)O)c(=O)c2cc(F)c(N3CCN(C(=O)Nc4ccccc4)CC3)cc21	0.47µM*	-2	-7	8%	-37%	5%
C/C(=N\OC(=O)c1ccc(F)cc1)c1sc(-c2ccccc2)nc1C	79%	19*	54	11%	-1%	25%
O=C(CSCc1ccco1)N1CCc2ccccc21	123%	40*	105*	3%	-3%	?
Cn1c(/C(C#N)=C/C2CC=CCC2)nc2ccccc21 (configuration not stated)	?	9	-7	3%	-19%	.
O=C(CN1CCOCC1)Nc1ccc(OC(F)(F)F)cc1	35%	21*	28	?	6%	-12%
